RAD52 anneal inh: RAD52 (human) annealing inhibition | P43351 | recombinant RAD52 DNA annealing, FRET fluorescence | inhibition, % at 18.7 µM | actives 0.46% (n = 360,000) | AID 651710;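 active means every replicate showing at least 50% inhibition; inconclusive means mean inhibition at least 50% but not in every replicate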
MLL AF4-AF9 inh: MLL-AF4/AF9 protein interaction inhibition. P42568. AlphaScreen, biotin-AF4 peptide binding to FLAG-AF9. inhibition, % at 10 µM. actives 0.47% (n = 350,000);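 active means every replicate reaching a set inhibition limit, whatever the replicate mean, cut at about 25% in these data; inconclusive means mean inhibition reaches that limit but some replicates miss it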;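 further: 0% = plate neutral control median and 100% = total signal loss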
RAD54 inh: inhibitors of human RAD54 branch migration | RAD54 Holliday junction branch migration, FAM/BHQ fluorescence | inhibition, % at 10.4 µM | actives 0.14% (n = 360,000);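 active means mean normalized replicate activity at least 40 and at least half of replicates scoring 40 or more; inconclusive means only one of the two criteria met; inactive means mean below 40 and under half of replicates reaching 40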;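 further: 0% = median of neutral control wells and 100% = median of positive control wells; inhibitors cause a drop in the FAM fluorescence signal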
Target sequence (Q92698 whole entry, looked up): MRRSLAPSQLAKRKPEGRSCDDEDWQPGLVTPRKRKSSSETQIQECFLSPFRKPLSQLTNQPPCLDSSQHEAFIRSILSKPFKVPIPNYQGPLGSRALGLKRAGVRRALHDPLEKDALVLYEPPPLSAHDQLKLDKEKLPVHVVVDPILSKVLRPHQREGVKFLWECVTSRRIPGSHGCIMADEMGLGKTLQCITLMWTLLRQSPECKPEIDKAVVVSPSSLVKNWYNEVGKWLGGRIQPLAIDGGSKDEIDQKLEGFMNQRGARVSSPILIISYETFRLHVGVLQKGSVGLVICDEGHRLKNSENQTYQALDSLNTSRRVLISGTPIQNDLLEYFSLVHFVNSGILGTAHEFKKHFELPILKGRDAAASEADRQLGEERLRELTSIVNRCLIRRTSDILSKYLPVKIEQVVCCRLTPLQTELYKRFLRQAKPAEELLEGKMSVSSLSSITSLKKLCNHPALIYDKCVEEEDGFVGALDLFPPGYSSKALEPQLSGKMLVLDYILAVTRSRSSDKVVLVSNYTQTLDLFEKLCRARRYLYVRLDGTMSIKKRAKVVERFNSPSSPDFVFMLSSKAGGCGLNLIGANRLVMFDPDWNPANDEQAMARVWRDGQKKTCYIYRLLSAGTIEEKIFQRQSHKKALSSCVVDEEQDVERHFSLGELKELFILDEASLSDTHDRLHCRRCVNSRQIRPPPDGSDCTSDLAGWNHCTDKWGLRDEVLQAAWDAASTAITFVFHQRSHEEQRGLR
CASP6 VEID inh: caspase-6 (human) enzyme inhibition; P55212; purified caspase-6, Z-VEID-R110 cleavage fluorescence; inhibition, % at 12.5 µM; actives 0.53% (n = 350,000); AID 686996;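 active means mean inhibition across replicates at least about 35%, with every replicate also reaching that limit, limit read from the data; inconclusive means only one of the two criteria met; inactive means neither criterion met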;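 further: 0% = median of neutral control wells and 100% = no fluorescence left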
N-glyco inh: blocks N-linked glycosylation in D54 reporter cells; D54 ERlucT glycosylation luciferase reporter, 24 h; percent of 100 nM tunicamycin response; reporter increase, % at 12.5 µM; actives 0.23% (n = 360,000); AID 588692;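 active means mean luciferase reporter signal, scaled so untreated is 0 and the glycosylation-blocking control 100, at or above a set limit in every replicate; inconclusive means mean reaches the limit but not every replicate does; inactive means mean below the limit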;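 further: luciferase carries N-glycosylation sites so blocking glycosylation raises the light; 0% = median of neutral control wells and 100% = median of 100 nM tunicamycin wells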
RAD52 DNA ctr: counter-screen for RAD52 inhibitors: DNA binding compounds | actives 8% (n = 1,000) | shares compounds with RAD52 anneal inh | Salmon sperm DNA/acridine orange FP displacement | AC50, µM | AID 652128;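 active means fitted half-maximal concentration for signal loss at or below twice the highest dose tested, in every separate run, actives reach about 64 µM in these data; inconclusive means runs disagree, or flat partial signal loss, or poor fit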
An asterisk follows results filed as active; i = inactive; ? = inconclusive; . = no result given. Shown are actives, neighbours in structure and some others; about 1.2% of the full set was active somewhere.

SMILES | RAD52 anneal inh | MLL AF4-AF9 inh | RAD54 inh | CASP6 VEID inh | N-glyco inh | RAD52 DNA ctr
O=C(Nc1ccc(F)cc1)N[C@H]1C=C[C@H](CC(=O)N2CCOCC2)O[C@H]1CO | 23.6 | -20.7 | -1.1 | -0.2 | . | .
CN(C)c1nc(N)c(C(=O)N=C(N)N)nc1Cl | 88.2* | 2.6 | 40.8 | -1.5 | 1.1 | i
COc1ccc2nc3cc(Cl)ccc3c(Nc3ccc(O)c(CN4CCN(C)CC4)c3)c2c1 | 103.8* | 58.6* | . | -2.7 | -9.5 | 6.08µM*
C#CCOCCOCCOCCNc1nc(N2CCN(C(=O)[C@H](CCCCN)n3cc(CN)nn3)CC2)nc(N2CCN(C(=O)[C@H](CO)n3cc([C@@H](N)C(C)C)nn3)CC2)n1 | 59.8* | . | -39.4 | -179.6 | 2.3 | i
CCN1CCC[C@H]1CNC(=O)c1c(OC)ccc(Br)c1OC | 1.6 | -0.7 | -7.0 | 3.9 | 4.2 | .
O=C(c1ccc(F)cc1)N1CC[C@@H]2[C@H]1c1cc(C3=CCCCC3)ccc1N[C@@H]2CO | . | . | 5.8 | . | . | .
CC1=Nc2cc(C(=O)NCCCN3CCN(C)CC3)ccc2Sc2ccc(C)cc21 | 77.3* | 27.0* | 9.1 | -61.5 | -0.8 | i
CCOC(=O)c1cc(-c2ccc(/C=C3/C(=O)N(c4ccc(C(=O)O)cc4)N=C3C)o2)ccc1Cl | -12.5 | 9.6 | -7.4 | 4.2 | 0.1 | .
O=C1c2ccccc2C(Nc2ccccc2F)N1c1cccnc1 (centres undefined) | 0.1 | -2.1 | -1.6 | -0.8 | -1.2 | .
Clc1ccc(Nc2ccc(Cl)nn2)cc1 | -12.2 | 1.2 | -6.8 | -1.6 | 0.0 | .
CCCN1CCN(CCCNC(=O)C2CCN(c3nnc(-n4c(C)ccc4C)s3)CC2)CC1 | 58.3* | 6.0 | -14.1 | -154.4 | 5.1 | i
COc1ccc(-c2cc(CNc3nc(NCc4ccccc4OC)nc4ccsc34)on2)cc1 | 61.4* | 1.5 | -1.8 | 4.4 | -1.0 | i
CCN(CC)CCn1c(=N)n(CC(=O)c2ccc(Br)s2)c2ccccc21 | 51.0* | 10.6 | 16.9 | -7.5 | -2.4 | i
COc1cc(C(=O)N2CCC(N3CCN(C)CC3)CC2)ccc1Nc1ncc2c(n1)N(C)c1ccccc1C(=O)N2C | 76.7* | 16.5 | . | -6.1 | . | i
C#CCOCCOCCOCCNc1nc(N2CCN(C(=O)[C@H](CCCCN)n3cc(CN)nn3)CC2)nc(N2CCN(C(=O)[C@H](CCCCN)n3cc([C@@H](N)[C@H](C)CC)nn3)CC2)n1 | 72.1* | 64.2* | 79.2* | -339.7 | 1.0 | 37.2µM*
Cc1cccc(/C=C/C(=O)c2ccc(NC3=NCCCS3)cc2)c1 | 54.4* | 12.8 | . | -3.3 | 3.8 | i
O=C(NCCc1ccccc1)[C@H]1N[C@H]2c3ccc(-c4ccc(F)cc4)c(=O)n3C[C@H]2[C@@H]1CO | -2.4 | -27.1 | -3.6 | 0.8 | . | .
COc1ccc(S(=O)(=O)N[C@H]2CC[C@@H](CC(=O)N3CCc4ccccc4C3)O[C@H]2CO)cc1 | -3.7 | -1.9 | -9.9 | -0.5 | . | .
C[C@H]1CN([C@@H](C)CO)C(=O)c2cc(NC(=O)Cn3cnnn3)ccc2O[C@H]1CN(C)Cc1ccncc1 | 17.8 | -2.3 | 7.8 | -0.1 | . | .
CC1=C(N2CCOCC2)CCC1=O | -2.1 | -1.4 | -5.3 | 4.8 | 4.2 | .
COCC(=O)N1[C@@H]2Cn3c(ccc(-c4ccccc4)c3=O)[C@H]1[C@@H](C(=O)NCc1ccccn1)[C@@H]2CO | 6.2 | 1.4 | 25.9 | -4.3 | . | .
COc1cccc2c3cccc(OC)c3c3[nH]cnc3c12 | 85.8* | -0.4 | . | -15.5 | ? | i
CN(C)CCCOc1ccc(-c2cc3nc(NCc4cccnc4)n(C)c(=O)c3s2)cn1 | 60.3* | -0.9 | 45.8 | -20.6 | -2.8 | i
Cc1ccc(C)n1-c1nnc(N2CCC(C(=O)N3CCN(C)CC3)CC2)s1 | 55.8* | 5.5 | -0.4 | -104.8 | 6.9 | i
COCCOC(=O)c1c(N)n(CCCN2CCOCC2)c2nc3ccccc3nc12 | 3.9 | -5.2 | . | -0.3 | 4.0 | .
COc1ccc(C2c3ccc4ccccc4c3Oc3ncn(CCN(C)C)c(=N)c32)cc1 (centres undefined) | 57.2* | 19.2 | 4.1 | -33.6 | 12.3 | i
CCN1CCN(C(=O)C2CCN(c3nnc(-n4c(C)ccc4C)s3)CC2)CC1 | 57.8* | 6.4 | 2.8 | -115.0 | 4.6 | i
C[C@@H]1CCCCO[C@H](CN(C)CC2CCCCC2)[C@H](C)CN([C@H](C)CO)C(=O)c2cc(NC(=O)Nc3cccc4ccccc34)ccc2O1 | -53.3 | 14.3 | 5.5 | 1.7 | . | .
Cc1ccc(SCCc2cc[n+](CC(=O)c3ccccc3)cc2)cc1 | 53.9* | 10.4 | . | . | 3.8 | i

High-throughput results (PubChem)
